Experimental findings from PubChem BioAssay AID743380 (National Center for Advancing Translational Sciences (NCATS), 2014) are described below.

Activity calls are given as the source filed them. Calls come from the whole dose curve.

Sequence of Phosphatidylinositol 4-phosphate 5-kinase type-1 alpha (Homo sapiens) (Q99755 whole entry, looked up, canonical isoform): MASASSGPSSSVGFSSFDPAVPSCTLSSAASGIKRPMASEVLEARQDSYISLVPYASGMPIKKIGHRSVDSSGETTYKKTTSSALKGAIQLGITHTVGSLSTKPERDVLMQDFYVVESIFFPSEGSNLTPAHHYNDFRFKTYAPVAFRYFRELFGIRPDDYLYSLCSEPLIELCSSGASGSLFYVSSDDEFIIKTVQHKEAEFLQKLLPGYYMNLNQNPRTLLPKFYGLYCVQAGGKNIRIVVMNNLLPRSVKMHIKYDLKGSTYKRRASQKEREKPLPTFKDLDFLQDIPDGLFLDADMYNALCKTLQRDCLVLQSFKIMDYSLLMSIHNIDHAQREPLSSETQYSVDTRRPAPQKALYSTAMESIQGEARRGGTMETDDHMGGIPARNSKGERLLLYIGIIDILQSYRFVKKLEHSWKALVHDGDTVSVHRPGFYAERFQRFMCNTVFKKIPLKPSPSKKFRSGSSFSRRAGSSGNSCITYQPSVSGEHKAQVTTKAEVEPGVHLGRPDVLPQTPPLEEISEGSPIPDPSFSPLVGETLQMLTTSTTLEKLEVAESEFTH

This assay addresses Phosphatidylinositol 4-phosphate 5-kinase type-1 alpha (Homo sapiens) (UniProt Q99755). As to the kind of experiment: qHTS for Inhibitors of PI5P4K: PI4P5K-alpha 32P-ATP TLC Secondary Assay for Probe SAR. Particulars: recombinant PI4P5K-alpha, 32P-ATP TLC phosphorimager. The text has this:
In addition to finding PI5P, we discovered the type II phosphatidylinositol 5-phosphate 4-kinase (PI5P4K) family (alpha, beta, gamma isoforms) that catalyze the conversion of PI5P to PI(4,5)P2. Alternatively, PI(4,5)P2 can also be synthesized through phosphatidylinositol-4-phosphate (PI4P) by the type I phosphatidylinositol 4-phosphate 5-kinases (PI4P5K). These PI5P4K enzymes therefore represent one way by which cells can regulate endogenous PI5P levels and play important roles in insulin signaling and in stress responses. […] A qHTS PI5P4K-alpha ADP-Glo assay was developed to identify specific modulators of human PI5P4K, phosphatidylinositol-5-phosphate 4-kinase (Type II PIPK). To confirm that the active compounds and their analogs were true and selective inhibitors, a secondary Thin-layer Chromatography (TLC) assays against recombinant PI5P4K-alpha, PI4P5K-alpha or PI5P4K-beta that utilize a radioactively labeled ATP were developed. The data herein is the result of the PI4P5K-alpha TLC assay. […]
The kinase reaction was carried out in a total of 50 microL of kinase buffer (50 mM HEPES pH 7.4 and 10 mM MgCl2) containing 20 microM of the lipids that were suspended by sonication. […] The radiolabeled product, PI(4,5)P2, was quantified with a phosphorimager (Molecular Dynamics, STORM840, GE Healthcare, Waukesha, WI, USA).
(In general: Quantitative high-throughput screening tests each substance at several concentrations.)
Turning to `O=C1Nc2ccc(C(=O)c3ccco3)cc2/C1=C/c1cc(Cl)c(O)c(Cl)c1`, the Potency is 0.498 µM (active).
